# Results reported in PMC7862700, “An all-to-all approach to the identification of sequence-specific readers for epigenetic DNA modifications on cytosine”.
# Key:
# Experiment in all cases: DAPPL (digital affinity profiling via proximity ligation, sequencing); 10 mM Tris-HCl pH 7.5, 50 mM NaCl, 1 mM DTT, 4% glycerol, room temperature, 30 min; GST-TFs on glutathione beads, 16-mer random dsDNA library, 0.1% formaldehyde crosslink after washing; high values mean tight binding
# FEV = target: T1, FEV (Homo sapiens, UniProt Q99581 1-238); conditions: protein: recombinant; tags: N-terminal GST; dsDNA, one strand shown
# T1 sequence: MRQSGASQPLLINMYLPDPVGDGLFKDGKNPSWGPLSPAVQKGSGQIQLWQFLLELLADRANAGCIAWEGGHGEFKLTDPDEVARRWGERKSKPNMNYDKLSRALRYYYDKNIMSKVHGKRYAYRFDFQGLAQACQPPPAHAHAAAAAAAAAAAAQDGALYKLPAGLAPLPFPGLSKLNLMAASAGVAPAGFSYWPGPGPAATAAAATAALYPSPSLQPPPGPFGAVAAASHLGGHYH
# Procedure, shortened: (§1)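 Beads coated with glutathione captured GST-fused human transcription factors that had been expressed in yeast, and the factors were then given DNA barcodes and pooled with a tag-only sample. The pools were incubated with 200 nmole of a random double-stranded 16-mer DNA library in Tris/NaCl/DTT/glycerol buffer for 30 min at room temperature, washed, crosslinked with 0.1% formaldehyde and proximity-ligated with BsaI/T4 ligase at 37 °C for 1 h. PCR amplification and Illumina NextSeq500 sequencing came last. Binding signal is each hexamer's read frequency for a factor divided by its frequency for the tag-only sample.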
# ETV5 = ETV5 (Homo sapiens, UniProt P41161 1-510); conditions: protein: recombinant; tags: N-terminal GST; dsDNA, one strand shown
# Procedure, shortened: as §1
# HSF1 = HSF1 (Homo sapiens, UniProt Q00613 1-529); conditions: protein: recombinant; tags: N-terminal GST; chain copies: 3; dsDNA, one strand shown
# Procedure, shortened: as §1
# SPIC = target: T2, SPIC (Homo sapiens, UniProt Q8N5J4 1-248); conditions: protein: recombinant; tags: N-terminal GST; dsDNA, one strand shown
# T2 sequence: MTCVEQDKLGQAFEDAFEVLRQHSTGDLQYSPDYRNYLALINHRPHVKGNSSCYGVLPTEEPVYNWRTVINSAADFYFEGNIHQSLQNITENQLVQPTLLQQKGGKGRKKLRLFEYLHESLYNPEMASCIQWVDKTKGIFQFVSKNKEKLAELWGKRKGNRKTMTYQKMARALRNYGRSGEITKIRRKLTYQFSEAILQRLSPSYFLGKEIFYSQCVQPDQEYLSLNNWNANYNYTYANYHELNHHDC
# Procedure, shortened: as §1
# ELF4 = ELF4 (Homo sapiens, UniProt Q99607 1-663); conditions: protein: recombinant; tags: N-terminal GST; dsDNA, one strand shown
# Procedure, shortened: as §1
# ELK4 = target: T3, ELK4 (Homo sapiens, UniProt P28324-2 1-405); conditions: protein: recombinant; tags: N-terminal GST; dsDNA, one strand shown
# T3 sequence: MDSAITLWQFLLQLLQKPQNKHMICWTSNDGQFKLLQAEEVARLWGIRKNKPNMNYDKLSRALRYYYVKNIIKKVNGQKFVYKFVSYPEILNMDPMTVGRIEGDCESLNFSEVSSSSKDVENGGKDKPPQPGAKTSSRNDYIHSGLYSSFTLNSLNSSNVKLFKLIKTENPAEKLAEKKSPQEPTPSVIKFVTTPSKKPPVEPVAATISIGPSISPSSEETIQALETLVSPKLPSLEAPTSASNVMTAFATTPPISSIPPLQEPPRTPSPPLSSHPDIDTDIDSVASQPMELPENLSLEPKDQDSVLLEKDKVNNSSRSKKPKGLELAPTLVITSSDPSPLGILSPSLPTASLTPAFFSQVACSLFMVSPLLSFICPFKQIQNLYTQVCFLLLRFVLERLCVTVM
# Procedure, shortened: as §1
# ETV2 = target: T4, ETV2 (Homo sapiens, UniProt O00321 1-342); conditions: protein: recombinant; tags: N-terminal GST; dsDNA, one strand shown
# T4 sequence: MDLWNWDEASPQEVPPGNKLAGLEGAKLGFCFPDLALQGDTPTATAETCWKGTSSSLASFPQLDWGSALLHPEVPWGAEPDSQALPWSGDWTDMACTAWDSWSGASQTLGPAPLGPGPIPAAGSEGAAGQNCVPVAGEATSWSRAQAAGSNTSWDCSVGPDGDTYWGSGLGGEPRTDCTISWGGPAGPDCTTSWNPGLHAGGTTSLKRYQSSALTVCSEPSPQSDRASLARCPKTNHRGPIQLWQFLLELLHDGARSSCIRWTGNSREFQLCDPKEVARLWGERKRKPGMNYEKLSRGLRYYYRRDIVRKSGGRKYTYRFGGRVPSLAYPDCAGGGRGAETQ
# Procedure, shortened: as §1
# ELF3 = target: T5, ELF3 (Homo sapiens, UniProt P78545 1-371); conditions: protein: recombinant; tags: N-terminal GST; dsDNA, one strand shown
# T5 sequence: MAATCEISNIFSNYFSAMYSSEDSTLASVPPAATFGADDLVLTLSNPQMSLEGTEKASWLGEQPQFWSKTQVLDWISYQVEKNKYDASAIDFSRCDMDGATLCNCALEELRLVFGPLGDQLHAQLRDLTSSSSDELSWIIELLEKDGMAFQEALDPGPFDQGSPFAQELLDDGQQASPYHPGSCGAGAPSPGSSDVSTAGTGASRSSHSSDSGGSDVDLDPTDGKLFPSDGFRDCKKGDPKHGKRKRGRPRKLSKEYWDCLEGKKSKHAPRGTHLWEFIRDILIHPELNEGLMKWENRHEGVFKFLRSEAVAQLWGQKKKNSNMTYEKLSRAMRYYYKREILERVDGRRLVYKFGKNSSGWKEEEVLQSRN
# Procedure, shortened: as §1
# CRX = CRX (Homo sapiens, UniProt O43186 1-299); conditions: protein: recombinant; tags: N-terminal GST; dsDNA, one strand shown
# Procedure, shortened: as §1
# ETV1 = ETV1 (Homo sapiens, UniProt P50549 1-477); conditions: protein: recombinant; tags: N-terminal GST; dsDNA, one strand shown
# Procedure, shortened: as §1
# ERF = target: T6, ERF (Homo sapiens, UniProt P50548 1-548); conditions: protein: recombinant; tags: N-terminal GST; dsDNA, one strand shown
# T6 sequence: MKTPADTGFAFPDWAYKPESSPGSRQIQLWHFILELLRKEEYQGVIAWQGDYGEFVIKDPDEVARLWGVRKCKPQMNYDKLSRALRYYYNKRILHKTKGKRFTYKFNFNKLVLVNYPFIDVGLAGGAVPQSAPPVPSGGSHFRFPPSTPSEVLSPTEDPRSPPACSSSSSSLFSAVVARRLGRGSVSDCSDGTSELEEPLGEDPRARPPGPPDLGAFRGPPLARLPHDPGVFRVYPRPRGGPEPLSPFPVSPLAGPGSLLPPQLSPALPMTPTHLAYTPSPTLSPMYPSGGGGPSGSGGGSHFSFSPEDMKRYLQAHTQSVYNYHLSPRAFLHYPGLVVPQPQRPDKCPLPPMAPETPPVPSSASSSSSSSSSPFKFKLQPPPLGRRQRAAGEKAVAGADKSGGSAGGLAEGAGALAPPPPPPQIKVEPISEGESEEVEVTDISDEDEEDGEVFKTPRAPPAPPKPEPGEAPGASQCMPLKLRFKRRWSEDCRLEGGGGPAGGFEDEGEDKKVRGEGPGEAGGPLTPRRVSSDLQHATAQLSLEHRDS
# Procedure, shortened: as §1
# ETV3L = target: T7, ETV3L (Homo sapiens, UniProt Q6ZN32 1-361); conditions: protein: recombinant; tags: N-terminal GST; dsDNA, one strand shown
# T7 sequence: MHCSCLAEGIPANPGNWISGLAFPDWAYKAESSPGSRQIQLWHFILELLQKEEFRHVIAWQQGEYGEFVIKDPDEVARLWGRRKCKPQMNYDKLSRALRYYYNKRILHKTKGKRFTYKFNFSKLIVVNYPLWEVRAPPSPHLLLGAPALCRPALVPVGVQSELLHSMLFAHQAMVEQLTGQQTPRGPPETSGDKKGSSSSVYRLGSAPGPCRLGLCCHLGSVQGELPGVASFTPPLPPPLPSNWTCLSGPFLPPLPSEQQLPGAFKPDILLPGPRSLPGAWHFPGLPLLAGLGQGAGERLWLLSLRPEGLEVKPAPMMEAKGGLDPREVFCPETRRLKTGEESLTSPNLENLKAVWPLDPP
# Procedure, shortened: as §1
# ETS2 = target: T8, ETS2 (Homo sapiens, UniProt P15036 1-469); conditions: protein: recombinant; tags: N-terminal GST; dsDNA, one strand shown
# T8 sequence: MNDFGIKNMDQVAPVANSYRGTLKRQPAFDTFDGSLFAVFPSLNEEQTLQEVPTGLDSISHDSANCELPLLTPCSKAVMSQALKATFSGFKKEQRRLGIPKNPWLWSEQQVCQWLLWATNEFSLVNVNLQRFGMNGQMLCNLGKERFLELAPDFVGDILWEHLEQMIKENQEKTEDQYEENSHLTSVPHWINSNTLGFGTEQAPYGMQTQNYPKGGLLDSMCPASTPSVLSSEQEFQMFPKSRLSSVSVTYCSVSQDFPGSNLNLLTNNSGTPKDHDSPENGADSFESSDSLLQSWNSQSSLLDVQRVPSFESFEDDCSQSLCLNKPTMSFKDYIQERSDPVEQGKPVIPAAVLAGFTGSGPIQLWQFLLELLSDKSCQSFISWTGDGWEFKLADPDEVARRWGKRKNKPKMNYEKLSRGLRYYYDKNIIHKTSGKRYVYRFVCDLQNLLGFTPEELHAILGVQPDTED
# Procedure, shortened: as §1
# SPDEF = target: T9, SPDEF (Homo sapiens, UniProt O95238 1-335); conditions: protein: recombinant; tags: N-terminal GST; dsDNA, one strand shown
# T9 sequence: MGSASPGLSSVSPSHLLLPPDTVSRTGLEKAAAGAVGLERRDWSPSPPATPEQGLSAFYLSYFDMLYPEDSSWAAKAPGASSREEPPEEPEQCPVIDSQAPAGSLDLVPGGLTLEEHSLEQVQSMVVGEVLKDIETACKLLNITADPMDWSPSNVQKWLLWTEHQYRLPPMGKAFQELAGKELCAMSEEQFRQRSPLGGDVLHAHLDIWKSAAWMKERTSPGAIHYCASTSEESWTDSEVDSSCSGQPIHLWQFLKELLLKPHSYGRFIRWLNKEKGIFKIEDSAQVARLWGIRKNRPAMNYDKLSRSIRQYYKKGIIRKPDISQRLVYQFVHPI
# Procedure, shortened: as §1
# ETV7 = target: T10, ETV7 (Homo sapiens, UniProt Q9Y603 1-341); conditions: protein: recombinant; tags: N-terminal GST; dsDNA, one strand shown
# T10 sequence: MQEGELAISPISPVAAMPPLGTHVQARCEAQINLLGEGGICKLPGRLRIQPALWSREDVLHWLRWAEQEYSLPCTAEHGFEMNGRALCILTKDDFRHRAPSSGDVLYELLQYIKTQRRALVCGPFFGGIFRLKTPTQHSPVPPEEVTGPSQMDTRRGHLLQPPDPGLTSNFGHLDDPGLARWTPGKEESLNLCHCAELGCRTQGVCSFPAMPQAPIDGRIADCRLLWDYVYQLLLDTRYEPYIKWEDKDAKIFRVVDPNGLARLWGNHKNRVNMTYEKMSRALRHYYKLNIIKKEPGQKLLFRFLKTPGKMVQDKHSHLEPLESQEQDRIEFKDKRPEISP
# Procedure, shortened: as §1
# ELF5 = target: T11, ELF5 (Homo sapiens, UniProt Q9UKW6-2 1-255); conditions: protein: recombinant; tags: N-terminal GST; dsDNA, one strand shown
# T11 sequence: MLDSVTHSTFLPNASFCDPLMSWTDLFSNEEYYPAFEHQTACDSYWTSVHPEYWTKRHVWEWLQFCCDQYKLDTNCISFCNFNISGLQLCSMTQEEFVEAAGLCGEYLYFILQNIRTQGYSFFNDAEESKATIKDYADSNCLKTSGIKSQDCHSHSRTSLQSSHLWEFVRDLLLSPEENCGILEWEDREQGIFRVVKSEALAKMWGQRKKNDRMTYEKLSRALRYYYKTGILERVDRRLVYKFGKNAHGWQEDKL
# Procedure, shortened: as §1
# ETV3 = target: T12, ETV3 (Homo sapiens, UniProt P41162-2 1-143); conditions: protein: recombinant; tags: N-terminal GST; dsDNA, one strand shown
# T12 sequence: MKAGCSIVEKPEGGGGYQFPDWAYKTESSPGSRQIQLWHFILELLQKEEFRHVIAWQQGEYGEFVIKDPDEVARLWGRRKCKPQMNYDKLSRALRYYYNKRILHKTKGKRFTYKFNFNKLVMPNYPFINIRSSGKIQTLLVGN
# Procedure, shortened: as §1
# ETV6 = ETV6 (Homo sapiens, UniProt P41212 1-452); conditions: protein: recombinant; tags: N-terminal GST; dsDNA, one strand shown
# Procedure, shortened: as §1
# Sequence of ETV1 (P50549 whole entry): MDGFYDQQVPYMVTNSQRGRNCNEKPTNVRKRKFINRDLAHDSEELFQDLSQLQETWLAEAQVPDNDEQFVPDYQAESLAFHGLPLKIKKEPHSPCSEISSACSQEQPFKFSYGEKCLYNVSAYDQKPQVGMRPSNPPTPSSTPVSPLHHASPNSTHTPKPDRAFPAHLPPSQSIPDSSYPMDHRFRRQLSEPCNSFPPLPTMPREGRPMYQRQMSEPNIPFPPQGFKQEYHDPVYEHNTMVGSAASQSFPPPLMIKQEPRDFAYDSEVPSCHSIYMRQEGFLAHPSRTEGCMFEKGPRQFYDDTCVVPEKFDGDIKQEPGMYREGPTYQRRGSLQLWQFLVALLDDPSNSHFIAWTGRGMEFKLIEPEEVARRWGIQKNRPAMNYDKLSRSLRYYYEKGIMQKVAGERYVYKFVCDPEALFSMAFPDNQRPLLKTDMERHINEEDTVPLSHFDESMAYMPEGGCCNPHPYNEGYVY
# Sequence of CRX (O43186 whole entry): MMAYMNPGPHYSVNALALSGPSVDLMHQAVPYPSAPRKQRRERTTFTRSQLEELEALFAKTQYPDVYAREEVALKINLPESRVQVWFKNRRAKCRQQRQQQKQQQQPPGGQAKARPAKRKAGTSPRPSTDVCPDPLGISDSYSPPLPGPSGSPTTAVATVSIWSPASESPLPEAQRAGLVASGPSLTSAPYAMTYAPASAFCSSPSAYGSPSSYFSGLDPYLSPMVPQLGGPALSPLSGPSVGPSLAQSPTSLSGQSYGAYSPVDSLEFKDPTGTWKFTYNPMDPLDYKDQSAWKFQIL
# Sequence of HSF1 (Q00613 whole entry): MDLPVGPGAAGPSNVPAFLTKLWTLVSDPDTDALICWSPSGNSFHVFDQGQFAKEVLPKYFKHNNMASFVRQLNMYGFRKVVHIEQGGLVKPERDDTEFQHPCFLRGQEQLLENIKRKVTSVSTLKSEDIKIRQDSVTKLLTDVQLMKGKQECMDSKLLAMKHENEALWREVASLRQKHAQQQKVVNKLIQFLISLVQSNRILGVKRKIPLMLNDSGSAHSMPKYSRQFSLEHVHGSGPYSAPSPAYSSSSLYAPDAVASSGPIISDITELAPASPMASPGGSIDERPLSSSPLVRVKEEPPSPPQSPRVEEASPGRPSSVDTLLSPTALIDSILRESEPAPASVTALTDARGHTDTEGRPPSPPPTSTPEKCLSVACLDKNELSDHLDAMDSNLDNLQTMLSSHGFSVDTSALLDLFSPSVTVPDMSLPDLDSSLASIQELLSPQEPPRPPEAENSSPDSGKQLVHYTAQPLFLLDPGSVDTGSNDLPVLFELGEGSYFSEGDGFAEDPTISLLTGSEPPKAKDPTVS
# Sequence of ELF4 (Q99607 whole entry): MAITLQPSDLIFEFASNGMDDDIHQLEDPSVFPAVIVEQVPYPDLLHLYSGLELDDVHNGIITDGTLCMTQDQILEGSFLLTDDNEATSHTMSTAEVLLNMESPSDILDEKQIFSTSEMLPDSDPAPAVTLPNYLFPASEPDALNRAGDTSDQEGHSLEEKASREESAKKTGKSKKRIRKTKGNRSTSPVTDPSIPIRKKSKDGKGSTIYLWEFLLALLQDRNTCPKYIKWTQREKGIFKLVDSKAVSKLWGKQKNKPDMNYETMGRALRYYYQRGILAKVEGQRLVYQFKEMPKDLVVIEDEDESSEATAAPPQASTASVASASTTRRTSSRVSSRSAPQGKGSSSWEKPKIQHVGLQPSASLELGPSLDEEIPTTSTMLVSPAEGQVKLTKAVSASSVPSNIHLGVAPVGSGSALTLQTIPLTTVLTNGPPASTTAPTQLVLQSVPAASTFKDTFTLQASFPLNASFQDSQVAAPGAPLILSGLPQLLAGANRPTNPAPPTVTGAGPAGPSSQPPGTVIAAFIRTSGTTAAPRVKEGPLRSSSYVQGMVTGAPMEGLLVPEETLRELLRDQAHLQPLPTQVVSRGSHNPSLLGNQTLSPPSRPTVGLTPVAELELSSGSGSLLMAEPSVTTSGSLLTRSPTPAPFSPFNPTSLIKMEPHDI
# Sequence of ETV5 (P41161 whole entry): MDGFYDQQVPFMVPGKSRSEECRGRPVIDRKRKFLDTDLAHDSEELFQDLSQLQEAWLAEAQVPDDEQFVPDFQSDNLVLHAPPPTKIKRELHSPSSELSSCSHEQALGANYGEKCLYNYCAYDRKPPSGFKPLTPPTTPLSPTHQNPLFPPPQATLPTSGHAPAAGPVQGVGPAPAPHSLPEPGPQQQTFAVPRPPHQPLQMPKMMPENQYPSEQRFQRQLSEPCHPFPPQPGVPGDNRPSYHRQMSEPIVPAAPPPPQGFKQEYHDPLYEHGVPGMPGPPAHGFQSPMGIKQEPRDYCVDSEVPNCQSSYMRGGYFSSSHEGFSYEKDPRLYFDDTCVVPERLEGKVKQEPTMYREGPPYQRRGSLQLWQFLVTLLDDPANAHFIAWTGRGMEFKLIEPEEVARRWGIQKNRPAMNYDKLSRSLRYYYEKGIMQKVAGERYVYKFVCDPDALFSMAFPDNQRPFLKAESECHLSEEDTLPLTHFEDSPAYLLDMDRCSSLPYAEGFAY
# Sequence of ETV6 (P41212 whole entry): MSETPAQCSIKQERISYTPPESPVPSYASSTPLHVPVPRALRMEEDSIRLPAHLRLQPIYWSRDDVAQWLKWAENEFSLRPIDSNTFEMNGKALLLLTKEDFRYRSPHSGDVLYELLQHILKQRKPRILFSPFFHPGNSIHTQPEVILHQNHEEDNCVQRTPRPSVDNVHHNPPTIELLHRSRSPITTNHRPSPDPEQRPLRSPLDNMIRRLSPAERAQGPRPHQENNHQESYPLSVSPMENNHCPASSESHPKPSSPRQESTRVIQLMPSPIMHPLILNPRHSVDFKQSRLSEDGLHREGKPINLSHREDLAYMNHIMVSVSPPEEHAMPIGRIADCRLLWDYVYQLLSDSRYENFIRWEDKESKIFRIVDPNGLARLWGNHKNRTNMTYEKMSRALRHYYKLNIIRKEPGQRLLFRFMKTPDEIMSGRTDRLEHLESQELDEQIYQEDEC
sequence,measurement,setting,value
GCTGCT,binding signal,FEV,"1.27 fold enrichment (6-mer frequency, TF over GST control)"
same,binding signal,ETV5,"1.25 fold enrichment (6-mer frequency, TF over GST control)"
same,binding signal,HSF1,"1.13 fold enrichment (6-mer frequency, TF over GST control)"
same,binding signal,SPIC,"1.5 fold enrichment (6-mer frequency, TF over GST control)"
same,binding signal,ELF4,"1.29 fold enrichment (6-mer frequency, TF over GST control)"
same,binding signal,ELK4,"1.36 fold enrichment (6-mer frequency, TF over GST control)"
same,binding signal,ETV2,"1.25 fold enrichment (6-mer frequency, TF over GST control)"
same,binding signal,ELF3,"1.37 fold enrichment (6-mer frequency, TF over GST control)"
same,binding signal,CRX,"1.27 fold enrichment (6-mer frequency, TF over GST control)"
same,binding signal,ETV1,"1.42 fold enrichment (6-mer frequency, TF over GST control)"
same,binding signal,ERF,"1.11 fold enrichment (6-mer frequency, TF over GST control)"
same,binding signal,ETV3L,"1.43 fold enrichment (6-mer frequency, TF over GST control)"
same,binding signal,ETS2,"1.43 fold enrichment (6-mer frequency, TF over GST control)"
same,binding signal,SPDEF,"1.21 fold enrichment (6-mer frequency, TF over GST control)"
same,binding signal,ETV7,"1.21 fold enrichment (6-mer frequency, TF over GST control)"
same,binding signal,ELF5,"1.23 fold enrichment (6-mer frequency, TF over GST control)"
same,binding signal,ETV3,"1.2 fold enrichment (6-mer frequency, TF over GST control)"
same,binding signal,ETV6,"1.27 fold enrichment (6-mer frequency, TF over GST control)"
